Source: PubChem BioAssay (NCATS)
Inconclusive results are not listed. Active and inactive are the calls of the source. Unless noted, calls follow the shape of the dose curve; as a rule, active = well fitted curve in either direction with a large enough effect (not every such curve was filed as active); inconclusive = small, poorly fitted or top-dose-only effect, or another doubt; inactive = flat fitted curve, though single readings scatter.

Experiments:
[1] = AP1 Signaling Pathway (AID 357); conditions: ME-180 AP-1-bla reporter, EGF-induced, beta-lactamase ratio, 5 h; at 17.2 µM (top of the series) unless noted;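 also: ME-180 reporter cells stimulated with EGF at its EC50 level; % is scaled to controls: 0 for no effect and ±100 for the full control effect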
In short: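 In this screen, ME-180 cells in Opti-MEM with 0.5% dialyzed FBS received EC50 EGF and compound titrations for 5 h. AP-1 reporter beta-lactamase was detected via CCF4 ratio, giving AC50 for positive and negative modulators.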

[2] = NFAT Signaling Pathway (AID 444); conditions: Jurkat NFAT-bla M1, carbachol, beta-lactamase ratio, 5 h; at 17.2 µM (top of the series) unless noted;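 also: carbachol stimulus at about its EC50 of 1 µM final; % is scaled to controls: 0 for no effect and ±100 for the full control effect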
In short: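 Read-out: CCF4 FRET ratio (460 nm/530 nm) after 1 h RT dye loading, used for %activity and AC50 from titration series. Cells: Jurkat NFAT-β-lactamase/M1 line, treated with compound plus 1 uM carbachol for 5 h, 37 °C.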

[3] = Stat Signaling Pathway (AID 446); conditions: ME-180 (cervical carcinoma) SIE beta-lactamase reporter, IL-6 stimulated, 5 h; at 17.2 µM (top of the series) unless noted;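 also: ME-180 cervical cancer cells given 40 pM IL-6 alongside compound; SIE-controlled beta-lactamase reporter measured as 460/530 nm FRET emission ratio; % is scaled to controls: 0 for no effect and ±100 for the full control effect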
In short: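 Emission at 460 and 530 nm (excitation 405 nm) reports SIE-controlled beta-lactamase in ME-180 cells. Cells received compound with 40 pM IL-6 for 5 hrs at 37 C; data scaled between 300 pM IL-6 and 125 nM JAK-inhibitor controls.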

[4] = molecular target: Glucocorticoid receptor (Homo sapiens) (UniProt P04150); test: GR-GFP Redistribution (AID 450;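 active = compounds whose dose series gives a full or clear partial fitted curve of increased nuclear translocation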; also: potency is read from the fitted curve at half-maximal effect); conditions: U2OS GR-GFP nuclear translocation, laser cytometry, 2 h; series mostly up to 20.6 µM
Glucocorticoid receptor (Homo sapiens), sequence (P04150 whole entry, looked up): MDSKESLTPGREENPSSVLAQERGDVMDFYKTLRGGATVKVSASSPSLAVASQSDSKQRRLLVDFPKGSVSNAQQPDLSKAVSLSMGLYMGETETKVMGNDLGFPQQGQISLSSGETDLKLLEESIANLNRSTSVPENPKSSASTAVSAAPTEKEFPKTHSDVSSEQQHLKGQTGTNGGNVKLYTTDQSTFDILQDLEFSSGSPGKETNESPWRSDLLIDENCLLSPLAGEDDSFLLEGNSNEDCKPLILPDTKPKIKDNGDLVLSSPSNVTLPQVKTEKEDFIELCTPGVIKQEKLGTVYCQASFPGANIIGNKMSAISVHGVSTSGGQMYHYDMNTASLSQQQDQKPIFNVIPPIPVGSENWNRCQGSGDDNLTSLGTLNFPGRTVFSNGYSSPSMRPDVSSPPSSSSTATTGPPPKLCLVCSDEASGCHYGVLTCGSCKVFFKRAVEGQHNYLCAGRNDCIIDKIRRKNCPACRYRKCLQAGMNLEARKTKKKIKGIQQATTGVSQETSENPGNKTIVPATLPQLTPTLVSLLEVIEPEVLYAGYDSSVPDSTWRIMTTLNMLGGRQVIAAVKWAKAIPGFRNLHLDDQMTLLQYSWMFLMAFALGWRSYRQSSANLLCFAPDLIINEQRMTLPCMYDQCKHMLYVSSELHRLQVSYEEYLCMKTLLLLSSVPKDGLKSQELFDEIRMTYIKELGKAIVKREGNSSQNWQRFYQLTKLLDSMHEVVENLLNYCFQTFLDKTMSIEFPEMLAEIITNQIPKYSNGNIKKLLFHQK

COc1ccc(CC(=O)OCN2C(=O)c3ccccc3C2=O)cc1
inactive: activity change, negative = inhibition [1] 11.9% | activity change, negative = inhibition [2] -7.12% | activity, negative = inhibition [3] -0.768% | Potency [4] > 20.6 µM

FC(F)(F)c1cccc(N2CCc3cn[nH]c32)c1
inactive: activity change, negative = inhibition [1] -1.96% | activity change, negative = inhibition [2] 0.155% | activity, negative = inhibition [3] -1.19% | Potency [4] > 20.6 µM

CCOC(=O)CNC(=O)CNC(=O)c1ccc(OCC(C)C)cc1
inactive: activity change, negative = inhibition [1] -5.66% | activity change, negative = inhibition [2] 8.09% | activity, negative = inhibition [3] -1.49% | Potency [4] > 20.6 µM

CCOc1cccc(-c2nn3c(-c4ccco4)nnc3s2)c1
inactive: activity change, negative = inhibition [1] -15.5% | activity change, negative = inhibition [2] -4.59% | activity, negative = inhibition [3] -0.495% | Potency [4] > 20.6 µM

O=C(OCC#CCSc1nnc(-c2ccccc2)o1)c1cccs1
inactive: activity change, negative = inhibition [1] -3.3% | activity change, negative = inhibition [2] -29.9% | activity, negative = inhibition [3] -1.99% | Potency [4] > 20.6 µM

Cn1ncc2nc[nH]c(=O)c21
inactive: activity change, negative = inhibition [1] 0.993% | activity change, negative = inhibition [2] -1.7% | activity, negative = inhibition [3] 7.35% | Potency [4] > 20.6 µM

Cc1ccc(N2C(=O)C3ON(c4ccccc4)C(c4ccncc4)C3C2=O)c(C)c1 (stereo unspecified)
inactive: activity change, negative = inhibition [1] 4.43% | activity change, negative = inhibition [2] 26.3% | activity, negative = inhibition [3] 0.652% | Potency [4] > 20.6 µM

CC(=O)c1c(C)c2c(n1CCN(C)C)CCCC2
active: activity change, negative = inhibition [1] 123% [activator]
inactive: activity change, negative = inhibition [2] -7.5% | activity, negative = inhibition [3] 9.43% | Potency [4] > 20.6 µM

CSc1nncc(=O)[nH]1
inactive: activity change, negative = inhibition [1] 16.2% | activity change, negative = inhibition [2] 0.69% | activity, negative = inhibition [3] -3.78% | Potency [4] > 20.6 µM

N/C(CCCN1CCCCC1)=N/O
inactive: activity change, negative = inhibition [1] 14.3% | activity change, negative = inhibition [2] -3.1% | activity, negative = inhibition [3] -0.379% | Potency [4] > 20.6 µM

CC(NC(=O)CSc1nnc(COc2ccccc2)o1)c1ccccc1 (stereo unspecified)
inactive: activity change, negative = inhibition [1] -6.03% | activity change, negative = inhibition [2] -0.274% | activity, negative = inhibition [3] 2.03% | Potency [4] > 20.6 µM

Cc1nc2c(c(=O)n1CC1CCCO1)c1nc3ccccc3nc1n2CC(C)C (stereo unspecified)
inactive: activity change, negative = inhibition [1] 2.75% | activity change, negative = inhibition [2] 6.99% | activity, negative = inhibition [3] 8.26% | Potency [4] > 20.6 µM

Cc1nc(NS(=O)(=O)c2ccccc2)sc1NC(=O)OCCN(C)C
inactive: activity change, negative = inhibition [1] -8.74% | activity change, negative = inhibition [2] 13.4% | activity, negative = inhibition [3] 0.248% | Potency [4] > 20.6 µM

COc1ccc(OC)c(C2/C(=C(/O)c3cnn(-c4ccccc4)c3C)C(=O)C(=O)N2CCN(C)C)c1 (stereo unspecified)
inactive: activity change, negative = inhibition [1] 0.346% | activity change, negative = inhibition [2] 4.77% | activity, negative = inhibition [3] 3.03% | Potency [4] > 20.6 µM

c1csc(Cc2nn3c(-c4ccncc4)nnc3s2)c1
inactive: activity change, negative = inhibition [1] -25% | activity change, negative = inhibition [2] 5.73% | activity, negative = inhibition [3] -2.56% | Potency [4] > 20.6 µM

O=C(O)C1CSCN1S(=O)(=O)c1cccc2nsnc12 (stereo unspecified)
inactive: activity change, negative = inhibition [1] 1.17% | activity change, negative = inhibition [2] 4.31% | activity, negative = inhibition [3] -1.2% | Potency [4] > 20.6 µM

COC(=O)C1=C(C)OC(N)=C(C#N)C1c1ccc(OC)c(OC)c1OC (stereo unspecified)
inactive: activity change, negative = inhibition [1] 11.2% | activity change, negative = inhibition [2] -15.6% | activity, negative = inhibition [3] 8.15% | Potency [4] > 20.6 µM

CC1(c2ccco2)NC(=O)NC1=O (stereo unspecified)
inactive: activity change, negative = inhibition [1] 5.26% | activity change, negative = inhibition [2] 1.83% | activity, negative = inhibition [3] 5.48% | Potency [4] > 20.6 µM

COc1ccc(CSc2nnc(C)n2N)cc1Br
inactive: activity change, negative = inhibition [1] -1.02% | activity change, negative = inhibition [2] -3.73% | activity, negative = inhibition [3] 8.37% | Potency [4] > 20.6 µM
